This is an account of results in PubChem BioAssay (EPA / NIEHS).

Records with an inconclusive call do not appear. Calls of active or inactive are those of the source. How the source made its calls, unless noted: active means hit-call score of the fitted dose curve at least 0.9, where 1 is the maximum; inactive means score below 0.9.

The nature of experiment [1]: ATG_PBREM_CIS: Attagene CIS-FACTORIAL HepG2 Assay for human Phenobarbital-responsive Enhancer Module (PBREM) (AID 2282955). As to conditions: HepG2 PBREM cis-reporter, Attagene multiplexed transcription; actives raise or lower the signal. The essentials: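 HepG2 cells transiently transfected with multiple cis-regulated reporter transcription units; endogenous factor activity at the PBREM element measured as reporter mRNA 24 h after dosing, via RT-PCR and capillary electrophoresis of fluorescent fragments; bidirectional fitting versus DMSO.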

Experiment [2] concerns the target Paired box protein Pax-6 (Homo sapiens) (UniProt P26367). Put plainly: ATG_Pax6_CIS: Attagene CIS-FACTORIAL HepG2 Assay for human Paired Box 6 (PAX6) (AID 2282956). The note with it: HepG2 CIS-FACTORIAL PAX6 reporter transcription, RNA readout; actives raise or lower the signal. The essentials:
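Read-out is reporter transcript level, measured by RT-PCR with fluorescent primer extension and capillary electrophoresis after 24 h dosing of transfected HepG2 cells. Activity in either direction fitted relative to DMSO control.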

Experiment [3] is described as follows: ATG_PXRE_CIS: Attagene CIS-FACTORIAL HepG2 Assay for human Pregnane X Receptor Element (PXRE) (AID 2282957). The note with it: HepG2 Attagene CIS-FACTORIAL PXRE reporter, mRNA; actives raise or lower the signal. The gist of the method:
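Endogenous transcription factor activity in HepG2 was gauged through induction of reporter mRNA driven by a cis-regulating promoter element, sampled 24 h post-treatment. Activity was fitted in both directions against DMSO negative control.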

Experiment [4] in a line: ATG_RORE_CIS: Attagene CIS-FACTORIAL HepG2 Assay for human RAR-related Orphan Receptor Element (RORE) (AID 2282959). The note with it: HepG2 Attagene cis-factorial RORE reporter, mRNA; actives raise or lower the signal. The gist of the method: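 HepG2 cells transiently transfected with multiple cis-element reporter transcription units, exposed to chemical for 24 h. Reporter mRNA quantified by RT-PCR, 6-FAM primer-extension labeling, HpaI digestion and capillary electrophoresis; bidirectional fit versus DMSO baseline.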

Experiment [5] can be described thus: ATG_Sox_CIS: Attagene CIS-FACTORIAL HepG2 Assay for human SRY-box transcription factor (SOX) (AID 2282960). As to conditions: HepG2 Attagene cis-factorial SOX reporter, mRNA; actives raise or lower the signal. The essentials:
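HepG2 cells transiently transfected with cis-element-driven multiple reporter transcription units, dosed 24 h; reporter mRNA measured by RT-PCR, FAM labelling, HpaI digestion and capillary electrophoresis. Bidirectional fit versus DMSO baseline.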

Experiment [6] can be described thus: ATG_SREBP_CIS: Attagene CIS-FACTORIAL HepG2 Assay for human Sterol Regulatory Element Binding (SREBP) (AID 2282962). The note with it: HepG2 Attagene cis-factorial SREBP reporter, mRNA; actives raise or lower the signal. The essentials: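 Endogenous SREBP activity read as cis-element-driven reporter transcript in transiently transfected HepG2, 24 h post-dosing; quantified via RT-PCR plus capillary electrophoresis of fluorescent fragments. Gain or loss of signal fitted relative to DMSO baseline.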

The nature of experiment [7]: ATG_TCF_b_cat_CIS: Attagene CIS-FACTORIAL HepG2 Assay for human T-Cell-Factor with beta-catenin (TCF/b-cat) (AID 2282965). As to conditions: HepG2 TCF/beta-catenin cis-reporter transcription, actives raise or lower the signal. The gist of the method:
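Measured: reporter mRNA in HepG2 transiently transfected with cis-promoter reporter units, 24 h after chemical addition. Fitting was bidirectional, DMSO as negative control.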

Experiment [8] is described as follows: ATG_TAL_CIS: Attagene CIS-FACTORIAL HepG2 Assay for human TAL Basal Promoter (AID 2282966).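 Further: background control endpoint measuring basal TAL promoter reporter mRNA not a specific factor.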 As to conditions: HepG2 Attagene cis-factorial TAL promoter reporter; actives raise or lower the signal. The essentials:
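Endogenous transcription-factor activity is sensed in HepG2 cells through transfected cis-promoter reporter constructs. After 24 h dosing, reporter transcripts are quantified by RT-PCR and capillary electrophoresis. Gain or loss of signal is fitted relative to DMSO.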

The nature of experiment [9]: ATG_TGFb_CIS: Attagene CIS-FACTORIAL HepG2 Assay for human Transforming Growth Factor (TGF) (AID 2282967). As to conditions: HepG2 Attagene CIS TGFb reporter, mRNA transcription; actives raise or lower the signal. The essentials:
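Transient MRTU transfection of HepG2 (FuGene 6). Dose 24 h. TriZol RNA, oligo(dT) RT, PCR, 6-FAM primer extension, HpaI cut, CE. Bidirectional fit, DMSO = baseline.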

Experiment [10] in a line: ATG_VDRE_CIS: Attagene CIS-FACTORIAL HepG2 Assay for human Vitamin D Receptor Element (VDRE) (AID 2282968). As to conditions: HepG2 VDRE cis-reporter transcription, actives raise or lower the signal. The essentials:
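Readout is VDRE-driven reporter mRNA reflecting endogenous factor activity in human HepG2 cells, sampled 24 h post-dose. Quantification used labelled RT-PCR products separated by capillary electrophoresis; bidirectional analysis relative to DMSO.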

Experiment [11] deals with Estrogen receptor (Homo sapiens) (UniProt P03372). In words: ATG_ERa_TRANS: Attagene TRANS-FACTORIAL HepG2 Assay for human Estrogen Receptor alpha (ERa) (AID 2282970; active means hit-call score of the fitted dose curve at least 0.9, where 1 is the maximum). The note with it: HepG2 Attagene TRANS ERa GAL4 reporter, mRNA. The gist of the method: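 Transfected HepG2 cells carrying GAL4-UAS-driven reporter units were dosed for 24 hours. Total RNA was reverse-transcribed, reporter sequences PCR-amplified, FAM-labelled, HpaI-digested and resolved by capillary electrophoresis. Increases over DMSO control defined activity.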
Estrogen receptor (Homo sapiens), sequence (P03372 whole entry, looked up, the tested form may be a part): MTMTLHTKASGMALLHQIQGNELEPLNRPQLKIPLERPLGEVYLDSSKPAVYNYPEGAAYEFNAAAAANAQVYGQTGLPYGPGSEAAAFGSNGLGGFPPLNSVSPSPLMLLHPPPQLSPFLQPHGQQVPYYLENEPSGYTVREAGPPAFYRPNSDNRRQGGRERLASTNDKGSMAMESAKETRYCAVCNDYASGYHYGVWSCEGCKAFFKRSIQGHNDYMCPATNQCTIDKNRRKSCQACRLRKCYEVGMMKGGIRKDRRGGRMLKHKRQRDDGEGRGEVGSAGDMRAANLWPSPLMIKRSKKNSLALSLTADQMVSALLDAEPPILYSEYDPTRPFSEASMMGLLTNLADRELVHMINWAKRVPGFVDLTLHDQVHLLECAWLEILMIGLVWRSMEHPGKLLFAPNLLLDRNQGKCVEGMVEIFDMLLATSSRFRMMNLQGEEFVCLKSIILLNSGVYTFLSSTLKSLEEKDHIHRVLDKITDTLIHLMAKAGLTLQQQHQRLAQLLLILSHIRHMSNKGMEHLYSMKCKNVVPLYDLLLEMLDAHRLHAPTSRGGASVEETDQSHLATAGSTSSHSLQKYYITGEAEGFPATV

Experiment [12] addresses X-box-binding protein 1 (Homo sapiens) (UniProt P17861). In words: ATG_Xbp1_CIS: Attagene CIS-FACTORIAL HepG2 Assay for human X-box Binding Protein 1 (XBP1) (AID 2282972). As to conditions: HepG2 XBP1 cis-element reporter, Attagene multiplex; actives raise or lower the signal. The essentials: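 Reporter transcripts were quantified by RT-PCR with fluorescent primer extension and capillary electrophoresis after 24 h chemical exposure. Cells: transiently transfected HepG2 carrying cis-regulated reporter constructs; data fitted bidirectionally relative to DMSO.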

Experiment [13] deals with Transcription factor Sp1 (Homo sapiens) (UniProt P08047). In words: ATG_Sp1_CIS: Attagene CIS-FACTORIAL HepG2 Assay for human Specificity Protein 1 (Sp1) (AID 2282961). The note with it: HepG2 Sp1 cis-reporter transcription, actives raise or lower the signal. The gist of the method:
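HepG2 cells transiently transfected with multiple reporter transcription units driven by cis-regulatory elements; Sp1-responsive reporter mRNA measured 24 h after dosing by RT-PCR and capillary electrophoresis fluorescence, fitted bidirectionally against DMSO baseline.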

The nature of experiment [14]: ATG_TA_CIS: Attagene CIS-FACTORIAL HepG2 Assay for human TA Basal Promoter (AID 2282964). The note with it: HepG2 Attagene CIS-factorial TA basal promoter reporter; actives raise or lower the signal. The essentials:
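Read-out: fluorescent reporter-transcript fragments resolved by capillary electrophoresis after RT-PCR and HpaI digestion. Source: HepG2 cells carrying transiently transfected multi-reporter cis constructs, treated 24 h. Endpoint fitted bidirectionally relative to DMSO.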

Experiment [15] addresses Steroid hormone receptor ERR1 (Homo sapiens) (UniProt P11474). Put plainly: ATG_ERRa_TRANS: Attagene TRANS-FACTORIAL HepG2 Assay for human Estrogen-Related Receptor alpha (ERRa) (AID 2282971; active means hit-call score of the fitted dose curve at least 0.9, where 1 is the maximum). The note with it: HepG2 Attagene TRANS reporter, ERRa transactivation. The gist of the method:
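HepG2 cells were transiently transfected with multiple GAL4-UAS reporter units, then dosed with compound for 24 h. Total RNA was reverse-transcribed, reporter cDNA PCR-amplified and fluorescently labelled, and fragments resolved by capillary electrophoresis; induction was compared with DMSO.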

Experiment [16] can be described thus: ATG_M_19_TRANS: Attagene TRANS-FACTORIAL HepG2 Assay for M19 Transcription Factor (Internal Marker) (AID 2282974; active means hit-call score of the fitted dose curve at least 0.9, where 1 is the maximum). The note with it: HepG2 Attagene TRANS-FACTORIAL M19 internal marker reporter. The gist of the method: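 HepG2 cells transiently transfected with multiple GAL4-UAS reporter transcription units were exposed to chemicals for 24 h. Reporter mRNA was read by RT-PCR, 6-FAM primer extension, HpaI digestion and capillary electrophoresis; gain of signal fitted relative to DMSO.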

Experiment [17] has as its target Nuclear receptor subfamily 1 group I member 3 (Homo sapiens) (UniProt Q14994). In words: ATG_CAR_TRANS: Attagene TRANS-FACTORIAL HepG2 Assay for human Constitutive Androstane Receptor (CAR) (AID 2282969; active means hit-call score of the fitted dose curve at least 0.9, where 1 is the maximum;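 further: activators raise reporter mRNA above DMSO so AC50 marks induction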). As to conditions: HepG2 Attagene TRANS-FACTORIAL CAR reporter. The essentials: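 Signal is reporter mRNA induction relative to DMSO, measured 24 h after dosing by RT-PCR with fluorescent primer extension and capillary electrophoresis. Human HepG2 liver cells carried transiently transfected chimeric NR-Gal4/GAL4-UAS reporter constructs.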

A short description of experiment [18]: ATG_PPRE_CIS: Attagene CIS-FACTORIAL HepG2 Assay for human Peroxisome Proliferator-activated Response Element (PPRE) (AID 2282958). As to conditions: HepG2 PPRE cis-element reporter, Attagene transcription factor profiling; actives raise or lower the signal. The essentials: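 HepG2 cells transiently transfected with multiplexed cis-element reporter units measure endogenous transcription factor activity. After 24 h compound exposure, reporter mRNA is quantified by RT-PCR, 6-FAM labeling, HpaI digestion and capillary electrophoresis; bidirectional fits are made against DMSO baseline.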

In experiment [19] the target is Signal transducer and activator of transcription 3 (Homo sapiens) (UniProt P40763). In words: ATG_STAT3_CIS: Attagene CIS-FACTORIAL HepG2 Assay for human Signal Transducer and Activator of Transcription 3 (STAT3) (AID 2282963). The note with it: HepG2, Attagene cis-factorial STAT3 reporter transcription; actives raise or lower the signal. The gist of the method:
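Readout is reporter transcript quantified by RT-PCR and capillary electrophoresis, with 6-FAM primer extension and HpaI digestion. Total RNA is taken 24 h after dosing transiently transfected HepG2 carrying cis-regulated reporter units. Bidirectional fit against DMSO.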

The nature of experiment [20]: ATG_GAL4_TRANS: Attagene TRANS-FACTORIAL HepG2 Assay for GAL4 (Internal Marker) (AID 2282976; active means hit-call score of the fitted dose curve at least 0.9, where 1 is the maximum). As to conditions: HepG2 Attagene TRANS GAL4 internal marker reporter. The essentials:
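Fluorescence from capillary electrophoresis of labelled RT-PCR products quantifies reporter mRNA induction after 24 h dosing of HepG2 cells carrying transfected GAL4-UAS reporter transcription units. Vehicle DMSO serves as baseline.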

Nuclear receptor subfamily 1 group I member 3 (Homo sapiens), sequence (Q14994 whole entry, looked up, the tested form may be a part): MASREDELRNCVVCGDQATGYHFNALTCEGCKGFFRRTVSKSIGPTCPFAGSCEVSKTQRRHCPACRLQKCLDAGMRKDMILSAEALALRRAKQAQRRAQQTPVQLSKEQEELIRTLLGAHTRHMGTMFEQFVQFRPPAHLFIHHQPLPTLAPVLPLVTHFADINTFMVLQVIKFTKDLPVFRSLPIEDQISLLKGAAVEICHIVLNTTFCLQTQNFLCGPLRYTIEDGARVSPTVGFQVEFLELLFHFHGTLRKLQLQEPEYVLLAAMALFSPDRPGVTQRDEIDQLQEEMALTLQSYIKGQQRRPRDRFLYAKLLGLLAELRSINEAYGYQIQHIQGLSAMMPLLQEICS
X-box-binding protein 1 (Homo sapiens), sequence (P17861 whole entry, looked up): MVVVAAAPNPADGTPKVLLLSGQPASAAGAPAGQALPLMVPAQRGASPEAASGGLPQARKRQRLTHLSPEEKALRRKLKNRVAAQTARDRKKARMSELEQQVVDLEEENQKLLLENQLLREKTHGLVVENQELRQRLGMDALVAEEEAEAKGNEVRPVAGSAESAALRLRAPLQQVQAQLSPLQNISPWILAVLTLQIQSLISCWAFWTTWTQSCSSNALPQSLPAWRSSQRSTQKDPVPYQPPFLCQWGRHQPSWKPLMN
Signal transducer and activator of transcription 3 (Homo sapiens), sequence (P40763 whole entry, looked up): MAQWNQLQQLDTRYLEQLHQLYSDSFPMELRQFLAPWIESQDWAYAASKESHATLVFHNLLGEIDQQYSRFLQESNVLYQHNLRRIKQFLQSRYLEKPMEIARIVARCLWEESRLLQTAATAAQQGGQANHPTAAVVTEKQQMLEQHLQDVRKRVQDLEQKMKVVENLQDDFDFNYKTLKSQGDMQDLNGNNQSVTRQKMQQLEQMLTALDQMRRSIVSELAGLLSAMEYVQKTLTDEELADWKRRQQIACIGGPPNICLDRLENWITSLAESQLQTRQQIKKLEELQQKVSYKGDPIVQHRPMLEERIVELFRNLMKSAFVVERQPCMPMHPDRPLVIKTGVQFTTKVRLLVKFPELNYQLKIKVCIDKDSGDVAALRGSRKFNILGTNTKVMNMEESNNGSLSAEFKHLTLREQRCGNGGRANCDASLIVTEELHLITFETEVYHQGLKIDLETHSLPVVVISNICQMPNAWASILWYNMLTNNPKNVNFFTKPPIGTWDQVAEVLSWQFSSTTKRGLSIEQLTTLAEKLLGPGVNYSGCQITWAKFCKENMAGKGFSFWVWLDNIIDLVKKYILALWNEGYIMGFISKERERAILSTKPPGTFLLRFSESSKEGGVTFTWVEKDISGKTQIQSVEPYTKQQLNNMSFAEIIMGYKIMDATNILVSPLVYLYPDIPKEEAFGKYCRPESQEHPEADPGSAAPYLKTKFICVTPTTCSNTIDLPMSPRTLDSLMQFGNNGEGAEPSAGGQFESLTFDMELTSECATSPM
Paired box protein Pax-6 (Homo sapiens), sequence (P26367 whole entry, looked up): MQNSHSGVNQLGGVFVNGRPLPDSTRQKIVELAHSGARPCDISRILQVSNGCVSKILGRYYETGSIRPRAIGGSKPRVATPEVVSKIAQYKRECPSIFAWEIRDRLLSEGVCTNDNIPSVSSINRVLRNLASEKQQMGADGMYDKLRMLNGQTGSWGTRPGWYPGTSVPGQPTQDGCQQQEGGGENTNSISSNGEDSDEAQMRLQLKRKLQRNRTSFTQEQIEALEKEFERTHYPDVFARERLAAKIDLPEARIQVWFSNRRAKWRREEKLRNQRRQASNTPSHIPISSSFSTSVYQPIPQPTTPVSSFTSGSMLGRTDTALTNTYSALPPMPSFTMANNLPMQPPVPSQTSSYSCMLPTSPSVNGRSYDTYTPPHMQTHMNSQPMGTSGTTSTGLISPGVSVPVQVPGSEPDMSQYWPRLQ
Transcription factor Sp1 (Homo sapiens), sequence (P08047 whole entry, looked up): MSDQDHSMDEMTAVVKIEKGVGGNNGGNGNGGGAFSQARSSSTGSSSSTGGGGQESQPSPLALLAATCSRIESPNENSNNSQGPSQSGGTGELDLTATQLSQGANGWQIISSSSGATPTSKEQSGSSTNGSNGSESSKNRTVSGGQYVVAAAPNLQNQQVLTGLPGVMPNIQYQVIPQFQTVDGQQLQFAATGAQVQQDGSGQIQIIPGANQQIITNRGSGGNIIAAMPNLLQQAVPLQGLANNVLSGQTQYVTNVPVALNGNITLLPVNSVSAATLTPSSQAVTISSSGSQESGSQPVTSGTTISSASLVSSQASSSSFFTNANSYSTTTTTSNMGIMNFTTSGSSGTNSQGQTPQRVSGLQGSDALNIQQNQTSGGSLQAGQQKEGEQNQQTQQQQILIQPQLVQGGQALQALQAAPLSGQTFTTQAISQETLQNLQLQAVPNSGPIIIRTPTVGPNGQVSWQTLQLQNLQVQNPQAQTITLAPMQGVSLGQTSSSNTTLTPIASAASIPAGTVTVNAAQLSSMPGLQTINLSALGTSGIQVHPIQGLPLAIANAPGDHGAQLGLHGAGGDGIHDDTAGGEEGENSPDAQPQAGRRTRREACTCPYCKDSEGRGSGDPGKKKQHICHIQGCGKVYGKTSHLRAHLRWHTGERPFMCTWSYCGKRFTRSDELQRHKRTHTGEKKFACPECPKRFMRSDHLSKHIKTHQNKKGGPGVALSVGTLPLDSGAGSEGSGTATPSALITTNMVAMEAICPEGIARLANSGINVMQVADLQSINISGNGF
Steroid hormone receptor ERR1 (Homo sapiens), sequence (P11474 whole entry, looked up, the tested form may be a part): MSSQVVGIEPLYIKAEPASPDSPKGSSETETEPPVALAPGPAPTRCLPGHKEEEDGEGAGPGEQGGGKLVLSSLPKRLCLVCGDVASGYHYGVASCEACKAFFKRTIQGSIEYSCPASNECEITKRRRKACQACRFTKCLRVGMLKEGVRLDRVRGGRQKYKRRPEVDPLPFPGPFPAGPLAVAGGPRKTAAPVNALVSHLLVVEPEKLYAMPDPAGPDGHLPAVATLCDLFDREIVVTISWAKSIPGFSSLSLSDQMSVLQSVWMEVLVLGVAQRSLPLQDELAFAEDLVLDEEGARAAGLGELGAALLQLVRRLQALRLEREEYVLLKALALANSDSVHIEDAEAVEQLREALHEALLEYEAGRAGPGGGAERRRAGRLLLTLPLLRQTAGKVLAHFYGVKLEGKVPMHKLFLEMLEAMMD

On to `CCCc1ccc(O)c(OC)c1`, for which the result in [1], in [2], in experiment [3], in experiment [4], in [5] and in experiment [6] was inactive. Besides, the outcome in [7], in experiment [8], in experiment [9], in experiment [10], in [11] and in experiment [12] was inactive.

On to `CCCCCOC(=O)CCCCC`, for which the result in experiment [1], in experiment [2], in experiment [3], in experiment [5], in [13] and in experiment [6] was inactive. Besides, the call in [14], in experiment [7], in experiment [8], in experiment [9], in [10] and in [11] was inactive. The outcome in experiment [15], in [12] and in [16] was inactive.

The term AC50 denotes the midpoint of the concentration-response curve, whichever way the signal moves. Consider `CCCCCCCO`, for which the result in [1], in [2], in experiment [4], in experiment [5], in experiment [6] and in [14] was inactive. In addition, the molecule was called inactive in experiment [7], in [8], in experiment [9], in experiment [10], in experiment [17] and in [12]. Besides, the molecule was called inactive in [16]. Moreover, the AC50 is 39.1 µM (active) in [3] and 67.1 µM (active) in experiment [11].

Turning to `CC(C)(O)Cc1ccccc1`, the result in experiment [1], in [2], in [18], in [4], in experiment [5] and in experiment [13] was inactive. Further, the molecule was called inactive in [6], in experiment [19], in [14], in [7], in [8] and in experiment [9]. The outcome in experiment [10], in experiment [11], in experiment [15], in experiment [12] and in [16] was inactive.

`CCCCCCCOC(=O)c1ccc(O)cc1`: the outcome in experiment [1], in experiment [2], in [3], in experiment [4], in [6] and in experiment [19] was inactive. The call in experiment [14], in experiment [7], in [8], in experiment [9], in experiment [10] and in experiment [17] was inactive. The call in experiment [20] was inactive. For the same molecule, the figures for the AC50 in experiment [5], in experiment [11] and in [12] were 33.4 µM (active), 8.4 µM (active) and 45.1 µM (active), respectively.

`CC1=CC=C(C(C)C)CC1`: the result in [1], in experiment [2], in experiment [5], in experiment [13], in [6] and in experiment [19] was inactive. Besides, the molecule was classed as inactive in experiment [14], in experiment [7], in experiment [8], in experiment [9], in experiment [17] and in [11]. Moreover, the outcome in [12] and in [16] was inactive. In experiment [3], the half-maximal activity concentration (AC50) is 3.61 µM (active).

As for `CCCCC(=O)O`, the result in experiment [1], in [2], in experiment [3], in experiment [4], in [5] and in experiment [13] was inactive. In addition, the outcome in experiment [6], in [7], in experiment [8], in experiment [9], in [10] and in experiment [17] was inactive. Also, the outcome in [11], in experiment [12], in experiment [16] and in experiment [20] was inactive.
